We go through 13 compounds from PubChem BioAssay.

Values without a mark were called inactive. The source made the active and inactive calls.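 The calls were made as follows, unless noted: active = compounds that lower survival of HCT116 colon cancer cells in the luminescence readout, no numeric limit stated; inactive = the rest.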

Assay [1] is described as follows: stimulators of insulin release from INS-1E, primary screen, cell-based, 5 mM glucose, NPC library (AID 1117329;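 active = compound raises insulin release from rat beta cells at 5 mM glucose, no numeric limit stated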). The conditions noted are these: rat INS-1E insulin secretion, at 10 µM, stronger effect = higher value.
Assay [2] can be described thus: growth inhibition of GSK3B-pretreated HCT116 cells – cell-based, CellTiter-Glo, 0.2 to 20 µM (AID 1117336;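 active = compounds lowering colon cancer cell viability after pretreatment blocking the GSK3B kinase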). The conditions noted are these: HCT116 viability after GSK3B inhibitor, at 20 µM, stronger effect = higher value. (In general: Cellular ATP, detected with luciferase, serves as a proxy for viable cell number.)
Assay [3] can be described thus: inhibition of endothelial tube formation, primary screen, imaging, VEGF stimulated, CD31 staining, tube area, NPC library (AID 1117340;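 active = compound that reduces growth-factor-driven endothelial tube area in a mixed cell culture, no cutoff stated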). The conditions noted are these: VEGF-stimulated ADSC/ECFC co-culture, at 10 µM, stronger effect = higher value.
A short description of assay [4]: GLP1 release stimulators, primary, NCI-H716, NPC library (AID 1117341;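 active = compound raises GLP1 secretion from the human gut endocrine cells, with no numeric limit stated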). Conditions: NCI-H716 cells, at 10 µM, stronger effect = higher value.
A short description of assay [5]: HCT116 colon cancer cell growth inhibition, primary screen, CellTiter-Glo luminescence, NPC library (AID 1117342). The conditions noted are these: at 20 µM (top of the series).
Assay [6] can be described thus: reduced SW480 viability measured with CellTiter-Glo, NPC library, primary (AID 1117343;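 active = compounds that lower viability of the colon cancer cells in the luminescence readout, with no numeric limit stated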). Conditions: CellTiter-Glo luminescence; at 20 µM (top of the series).
Assay [7] can be described thus: NPC library primary testing for decreased DLD-1 cell viability via CellTiter-Glo (AID 1117346;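 active = compounds that lower survival of DLD-1 colon cancer cells in the luminescence readout, no cutoff given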). The conditions noted are these: DLD-1 viability, CellTiter-Glo luminescence; at 20 µM (top of the series).
Assay [8] addresses 6-phosphogluconate dehydrogenase, decarboxylating (Homo sapiens) (UniProt P52209). Put plainly: inhibition of human phosphogluconate dehydrogenase – biochemical, recombinant enzyme, NADPH absorbance, primary screen (AID 1159550;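 active = at least 20% inhibition of 6-phosphogluconate dehydrogenase activity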). Conditions: recombinant 6PGD, NADPH absorbance 341 nm; at 10 µM; stronger effect = higher value.

Chain of 6-phosphogluconate dehydrogenase, decarboxylating (Homo sapiens) (P52209 whole entry, looked up): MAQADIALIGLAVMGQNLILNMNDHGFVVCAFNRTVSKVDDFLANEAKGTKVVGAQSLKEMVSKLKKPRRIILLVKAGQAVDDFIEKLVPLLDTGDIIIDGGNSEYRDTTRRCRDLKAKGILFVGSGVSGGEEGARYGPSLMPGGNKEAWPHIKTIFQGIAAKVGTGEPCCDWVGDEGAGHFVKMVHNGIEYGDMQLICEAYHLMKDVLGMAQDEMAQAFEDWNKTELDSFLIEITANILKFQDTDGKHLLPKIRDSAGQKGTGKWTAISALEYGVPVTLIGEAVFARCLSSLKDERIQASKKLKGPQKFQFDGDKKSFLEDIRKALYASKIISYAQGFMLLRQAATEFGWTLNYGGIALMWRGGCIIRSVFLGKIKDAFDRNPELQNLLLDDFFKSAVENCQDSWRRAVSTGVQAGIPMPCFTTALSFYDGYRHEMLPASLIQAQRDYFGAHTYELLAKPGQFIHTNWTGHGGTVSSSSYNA

A word on the inhibition: it is the relative decrease from the control value, in per cent. Regarding `CC1=C(C(=O)O)N2C(=O)[C@@H](NC(=O)[C@H](N)c3ccc(O)cc3)[C@H]2SC1`, the insulin secretion stimulation in assay [1] was -0.5%. In addition, the viability decrease in assay [2] was -2.2%. Besides, in assay [3], the tube area decrease is -4.7%. Besides, the GLP1 secretion stimulation in assay [4] was -0.3%. The inhibition of viability in assay [5] was 7.3%. Further, the viability decrease (inhibition) is 7.8% in assay [6] and 7.3% in assay [7]. The inhibition in assay [8] is -1.37%.

With `COc1cc(NS(=O)(=O)c2ccc(N)cc2)nc(OC)n1`, the insulin secretion stimulation in assay [1] is 1.8%. Besides, the viability decrease in assay [2] was -7.9%. Moreover, the tube area decrease in assay [3] was 0.8%. Further, the GLP1 secretion stimulation in assay [4] is 1.9%. Besides, the inhibition of viability in assay [5] was -0.4%. Besides, the viability decrease (inhibition) in assay [6] is 8.4%; in assay [7], 0.7%. In addition, the inhibition in assay [8] is -12.2%.

As to `O=C(O)c1cc(=O)c2ccccc2o1`, the insulin secretion stimulation in assay [1] is -2.1%. Moreover, the viability decrease in assay [2] was -1.35%. For the same compound, in assay [3], the tube area decrease is -2.1%. Besides, in assay [4], the GLP1 secretion stimulation is 3.7%. Also, in assay [5], the inhibition of viability is -9.2%. The figures for the viability decrease (inhibition) in assay [6] and in assay [7] were 6.8% and 1.75%, respectively. Further, the inhibition in assay [8] was -2.11%.

For `CCn1cc(C(=O)O)c(=O)c2cnc(N3CCCC3)nc21`, in assay [1], the insulin secretion stimulation is -0.4%. In addition, the viability decrease in assay [2] was -29.5%. The tube area decrease in assay [3] is 1.8%. In addition, the GLP1 secretion stimulation in assay [4] was 1.2%. For the same compound, the inhibition of viability in assay [5] is 0%. In addition, the values for the viability decrease (inhibition) in assay [6] and in assay [7] were 11.2% and -1.2%, respectively. In assay [8], the inhibition is 5.15%.

For the compound `O=c1cc(CO)occ1O`, the insulin secretion stimulation in assay [1] is -1.3%. Besides, the viability decrease in assay [2] is -8.3%. In assay [3], the tube area decrease is -7.1%. In assay [4], the GLP1 secretion stimulation was 1.9%. In addition, the inhibition of viability in assay [5] was -7%. In addition, the figures for the viability decrease (inhibition) in assay [6] and in assay [7] were 38.7% and 10.8%, respectively. In addition, the inhibition in assay [8] was 6.93%.

On to `Cc1ccc(C(=O)Nc2ccc(S(=O)(=O)O)c3cc(S(=O)(=O)O)cc(S(=O)(=O)O)c23)cc1NC(=O)c1cccc(NC(=O)Nc2cccc(C(=O)Nc3cc(C(=O)Nc4ccc(S(=O)(=O)O)c5cc(S(=O)(=O)O)cc(S(=O)(=O)O)c45)ccc3C)c2)c1`, for which the insulin secretion stimulation in assay [1] was 1.6%. Moreover, the viability decrease in assay [2] is -23.9%. Further, in assay [3], the tube area decrease was 6%. Moreover, the GLP1 secretion stimulation in assay [4] is 36.3% (active). Moreover, in assay [5], the inhibition of viability was -17.7%. In addition, the results for the viability decrease (inhibition) in assay [6] and in assay [7] were -22.7% and 8.3%, respectively. Besides, the inhibition in assay [8] was 27.5% (active).

Turning to `O=C(O)c1ccc(S(=O)(=O)N(Cl)Cl)cc1`, in assay [1], the insulin secretion stimulation is 1.2%. In addition, the viability decrease in assay [2] is -8.9%. Besides, the tube area decrease in assay [3] was -29.4%. In addition, the GLP1 secretion stimulation in assay [4] is 0%. Besides, the inhibition of viability in assay [5] was 8.13%. The viability decrease (inhibition) is 16.9% in assay [6] and -6.9% in assay [7]. Besides, in assay [8], the inhibition is 13.4%.

As to `OCc1ccccc1O`, the insulin secretion stimulation in assay [1] was -0.1%. In addition, the viability decrease in assay [2] was -7.2%. For the same compound, the tube area decrease in assay [3] is 19.2%. Further, in assay [4], the GLP1 secretion stimulation was -0.3%. In addition, in assay [5], the inhibition of viability is -6.03%. In addition, the viability decrease (inhibition) in assay [6] is -5.8%; in assay [7], -17.8%. For the same compound, the inhibition in assay [8] was -10.9%.

Turning to `COc1cc([C@H]2Oc3cc([C@H]4Oc5cc(O)cc(O)c5C(=O)[C@@H]4O)ccc3O[C@@H]2CO)ccc1O`, the insulin secretion stimulation in assay [1] is 1.8%. Besides, in assay [2], the viability decrease is -35.4%. Besides, the tube area decrease in assay [3] is 4.2%. In assay [4], the GLP1 secretion stimulation was 2.1%. Moreover, in assay [5], the inhibition of viability was 18.7%. For the same compound, the figures for the viability decrease (inhibition) in assay [6] and in assay [7] were 16.2% and -3.4%, respectively. For the same compound, the inhibition in assay [8] is 9.07%.

As for `Nc1ncnc2c1ncn2[C@@H]1O[C@H](COP(=O)(O)O)[C@@H](O)[C@H]1O`, the insulin secretion stimulation in assay [1] was 0.05%. In assay [2], the viability decrease was -14.7%. The tube area decrease in assay [3] was -5.6%. In assay [4], the GLP1 secretion stimulation was 4%. Further, the inhibition of viability in assay [5] was -14.3%. The values for the viability decrease (inhibition) in assay [6] and in assay [7] were 73.2% (active) and -4.1%, respectively. The inhibition in assay [8] was -8.33%.

Regarding `CC1CCc2cc(F)cc3c(=O)c(C(=O)O)cn1c23` (centres undefined), in assay [1], the insulin secretion stimulation is 1.1%. In addition, the viability decrease in assay [2] was -105%. For the same compound, in assay [3], the tube area decrease was 3.3%. The GLP1 secretion stimulation in assay [4] was -1.9%. The inhibition of viability in assay [5] is 19.6%. Further, the viability decrease (inhibition) in assay [6] was 51.1% (active); in assay [7], -6.7%. Besides, the inhibition in assay [8] was 2.78%.

As for `C/C=C/c1ccc(OC)cc1`, in assay [1], the insulin secretion stimulation is 1.3%. For the same compound, in assay [2], the viability decrease is -5.7%. Further, the tube area decrease in assay [3] is 6.2%. For the same compound, the GLP1 secretion stimulation in assay [4] is -1.8%. The inhibition of viability in assay [5] is 10.8%. The viability decrease (inhibition) is 20.9% in assay [6] and -3.2% in assay [7]. Further, the inhibition in assay [8] is 6.64%.

For the compound `O=C(O)c1ccccc1OP(=O)(O)O`, the insulin secretion stimulation in assay [1] was 0.8%. For the same compound, the viability decrease in assay [2] was -21.3%. In addition, the tube area decrease in assay [3] was -18.8%. In assay [4], the GLP1 secretion stimulation is 1.7%. Also, the inhibition of viability in assay [5] is 1.07%. Moreover, the viability decrease (inhibition) in assay [6] was 6.6%; in assay [7] it was -7.1%. In addition, the inhibition in assay [8] is -2.26%.
